rCAG binder – binders of r(CAG) RNA repeats, primary screen, biochemical, fluorescence; inhibition, % at 3 µM; AID 651821, 2012; 370,000 compounds, 1.3% hits; r(CAG) RNA repeat, TO-PRO-1 dye displacement fluorescence;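 active = inhibition above the plate cutoff, the mean of all test compounds on that plate plus 3 SD, cut at about 35% in these data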;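 note: higher means more dye released from RNA so lower well fluorescence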
aDG glyco act – activators of alpha-DG glycosylation, primary screen, uHTS, Pro5-aDG cells, AlphaScreen; AID 624168, 2012; activation, % at 10 µM; alpha-DG glycosylation AlphaScreen (IIH6); 0% Pro5, 100% B10-LARGE cell signal; 360,000 compounds, 0.22% hits;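 active = activation of at least 8% versus controls, or a plate z-score of at least 8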;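 note: Pro5 are CHO cells carrying HIG-tagged alpha-DG that lacks glycosylation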
APOBEC3A inh – APOBEC3A ssDNA deaminase inhibitors, primary screen, selectivity assay for APOBEC3G inhibitor project, biochemical, FAM/TAMRA oligo cleavage fluorescence. DNA dC->dU-editing enzyme APOBEC-3A (Homo sapiens), P31941. recombinant A3A, FAM/TAMRA ssDNA deamination fluorescence. inhibition, % at 20 µM. 330,000 compounds, 0.41% hits;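 active = at least 40% inhibition at 20 µM here, with at most 30% in a related deaminase screen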
ALR H2O2 inh – inhibitors of human ALR sulfhydryl oxidase, primary screen, biochemical, H2O2 detection, HRP-luminol luminescence, single point. FAD-linked sulfhydryl oxidase ALR (Homo sapiens), P55789. purified ALR, DTT oxidation. inhibition, % (test concentration not listed). 290,000 compounds, 3.8% hits. AID 485317, 2010;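 active = mean replicate inhibition above about 79%, with every replicate also reaching it, limit read from the data; inconclusive = only one of the two criteria met; inactive = mean below limit and not every replicate reaching it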
Target sequence (P55789 whole entry, looked up): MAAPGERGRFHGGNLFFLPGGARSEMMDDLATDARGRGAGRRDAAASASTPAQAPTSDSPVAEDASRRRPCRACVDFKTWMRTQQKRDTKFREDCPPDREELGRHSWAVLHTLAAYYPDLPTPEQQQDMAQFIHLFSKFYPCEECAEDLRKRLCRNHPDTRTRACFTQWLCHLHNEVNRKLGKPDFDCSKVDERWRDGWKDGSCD
APOBEC3G inh – APOBEC3G DNA deaminase inhibitors, primary screen, biochemical, fluorescence, single-stranded DNA substrate, uHTS; recombinant A3G, ssDNA deamination FAM/TAMRA fluorescence; inhibition, % at 20 µM; 330,000 compounds, 0.28% hits; DNA dC->dU-editing enzyme APOBEC-3G (Homo sapiens), Q9HC16; AID 493012, 2011;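 active = inhibition of at least 40% at 20 µM, with no more than 30% in the related APOBEC3A deaminase screen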
PHOSPHO1 block – PubChem AID 1565; Phosphoethanolamine/phosphocholine phosphatase (Homo sapiens), Q8TCT1; recombinant PHOSPHO1, absorbance phosphatase assay; inhibition, % at 13.3 µM; 290,000 compounds, 1.1% hits; in the data active = inhibition above about 60%
Target sequence (Q8TCT1 whole entry, looked up): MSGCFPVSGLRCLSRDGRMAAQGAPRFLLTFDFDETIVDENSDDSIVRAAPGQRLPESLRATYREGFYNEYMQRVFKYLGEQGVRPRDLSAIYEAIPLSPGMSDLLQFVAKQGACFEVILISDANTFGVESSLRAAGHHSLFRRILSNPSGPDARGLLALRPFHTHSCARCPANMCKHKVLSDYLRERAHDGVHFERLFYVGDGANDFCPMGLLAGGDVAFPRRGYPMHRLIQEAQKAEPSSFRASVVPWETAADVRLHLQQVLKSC
Hits are given with their value; - = inactive; ? = inconclusive; . = no result shown. Sampled rows, rich in hits. Any-hit rate of the full collection: about 5.4%.

SMILES | rCAG binder | aDG glyco act | APOBEC3A inh | ALR H2O2 inh | APOBEC3G inh | PHOSPHO1 block
COc1cc(/C=C(/NC(C)=O)C(=O)O)cc(Cl)c1OCc1ccc(Br)cc1 | - | - | - | 94.9 | - | -
O=C(CSC1=NCCS1)c1ccc(Cl)cc1 | - | - | - | 98 | - | -
Cc1ccc(Nc2nc(C)cs2)cc1 | - | - | - | - | - | 65
CC1(C(=O)NCc2cccc(C(F)(F)F)c2)CCN1C1Cc2ccccc2C1 (centres undefined) | - | - | . | . | . | .
CC1CCN(CCCn2c(=S)[nH]c3c(sc4ccccc43)c2=O)CC1 | - | - | - | - | - | -
CCOC(=O)CC(=O)CSc1nnc2sc3ccccc3n12 | - | - | - | - | - | 64
Cc1oc(-c2ccc(Cl)cc2)nc1CS(=O)CC(=O)NCc1ccccc1 (centres undefined) | - | - | - | 99 | - | -
COc1ccccc1C(=O)Nc1ccc(N2CCN(Cc3ccccc3)CC2)cc1 | - | - | - | - | - | -
CCCCCn1cc(CCC(=O)Nc2ccc(Oc3cccnc3)cc2)c2ccccc21 | - | . | . | . | . | .
COc1ccc(-c2c(C(=O)c3ccccc3)[nH]c(N)c2C(=O)NCCc2c[nH]c3ccccc23)cc1 | - | . | . | . | . | .
N#CC1=C2SCN(c3ccc(F)cc3)CN2C(=O)CC1c1cccc(F)c1 (centres undefined) | - | - | - | - | - | 64
O=C(CCN1CCCCO1)N1CCCC(Nc2ccc(F)cc2)C1 (centres undefined) | - | - | - | 94.7 | - | -
CN(C)c1ccc(/C=N/n2c(C3CCCCC3)n[nH]c2=S)cc1 | - | - | - | - | - | -
C[C@H]1CCCN1c1cccc2c1S(=O)(=O)N(C1CC1)CCCO2 | - | . | . | . | . | .
CC(=O)O[C@@H]1C=C[C@@H](C#Cc2ccc(C(C)(C)C)cc2)O[C@@H]1COC(=O)NCc1ccccc1 | - | . | . | . | . | .
O=C(C1CCCO1)N1CCN(C2=Nc3ccccc3Sc3ccccc32)CC1 (centres undefined) | - | . | . | . | . | .
O=C(NNS(=O)(=O)c1ccc2ccccc2c1)c1cc(-c2ccccn2)nc2ccccc12 | - | - | - | 96.4 | - | -
Cc1nc(N2N=C(c3ccc(Cl)cc3)CC2c2ccco2)sc1C(=O)N(C)C (centres undefined) | - | - | - | - | - | -
COc1ccc(-c2cc(C(=O)N/N=C/c3cc(OC)c(OC)cc3OC)c3ccccc3n2)cc1 | - | - | - | - | - | .
COC(=O)[C@]12C[C@H](CC(=O)NCc3ccc(OC)c(OC)c3)C(=O)N(Cc3ccco3)C1=C[C@H](C(C)C)O[C@@H]2C1CC1 | - | . | . | . | . | .
C[C@H]1[C@@H](C(=O)N2CCCC2)CC(=O)/C(=N/OCc2ccccc2)C[C@@H]1c1ccccc1 | - | . | . | . | . | .
CCN(CC)C(=O)CSc1nnc(-c2cc3ccccc3cc2O)n1CC | - | - | - | 84.8 | - | 62.2
O=C(OCc1cn(Cc2cc(F)cc(F)c2)nn1)N1CCOCC1 | - | . | . | . | . | .
CC(=O)Nc1ccc(C2Nc3cc(C)c(C)cc3NC3=C2C(=O)CC(C)(C)C3)cc1 (centres undefined) | - | - | - | - | - | -
COc1ccc(CNc2ncnc3c2[nH]c2ccccc23)cc1 | - | - | - | - | - | -
SMILES | rCAG binder | aDG glyco act | APOBEC3A inh | ALR H2O2 inh | APOBEC3G inh | PHOSPHO1 block
Cc1ccc(-c2nc3ncccn3c2Nc2ccc3c(c2)OCCO3)o1 | - | - | - | 98.9 | - | -
C=CCN1C(=O)c2n[nH]c(C)c2C1c1ccc(C)cc1 (centres undefined) | - | . | . | . | . | .
O=C(O)c1ccccc1NCc1cccs1 | - | - | - | - | - | -
Cc1ccc(Cn2nc(C)c(NC(=O)CSc3nc4c(c(C(F)(F)F)n3)CCc3ccccc3-4)c2C)cc1 | - | - | . | . | . | -
Cc1c(NC(=O)OCCNC(=O)COc2ccc(Cl)cc2Cl)sc(=S)n1C | - | - | - | 97 | - | -
Oc1c(C(c2cccs2)N2CCN(c3ccccc3)CC2)ccc2cccnc12 (centres undefined) | . | . | - | - | - | 69
COc1cc(C(=S)N2CCC(C)CC2)ccc1O | - | - | - | 89.6 | - | 66.0
CCCCCCCCN1C(=O)[C@@H](CC(=O)NCCCOC)C[C@@]2(C(=O)OC)C1=C[C@H](C(C)C)O[C@@H]2C1CC1 | - | . | . | . | . | .
COc1ccc(-n2c(COc3ccccc3)nnc2SCC(N)=O)cc1 | - | - | - | . | - | 72
O=C(CSc1nccn1-c1ccc(F)cc1)NCc1ccc2c(c1)OCO2 | - | - | - | - | - | 65
COCCN(C(=O)COC(=O)CCC1CCCCC1)c1c(N)n(Cc2ccccc2)c(=O)[nH]c1=O | - | - | . | . | . | .
COc1ccc(N2CCN(C(CNC(=O)C(=O)NCc3cccs3)c3ccco3)CC2)cc1 (centres undefined) | - | - | - | - | - | -
CN1C(=O)CC(NNC(=O)c2ccc(Cl)cc2)C1=O (centres undefined) | - | - | - | 90 | - | -
O=C(O)c1ccccc1C(=O)Nc1ccc(-c2csc(-c3ccccc3)n2)cc1 | - | - | . | 98.6 | . | -
CCOC(=O)C1CCN(C(=O)CCc2ccc(S(=O)(=O)NCC(C)C)cc2)CC1 | - | - | - | - | - | 60
Cc1cc(C(=O)NP(=O)(N2CCOCC2)N2CCOCC2)c(C)n1-c1ccc(N(C)C)cc1 | - | - | - | 93 | - | -
COc1ccc(OC)c(/C=C2\SC(=S)N(Cc3cccnc3)C2=O)c1 | - | - | - | - | - | -
O=C(NCc1ccc(Cl)cc1)C1CCCN(c2ncccn2)C1 (centres undefined) | - | . | . | . | . | .
Clc1ccc(/C=N/Nc2nn[nH]n2)cc1 | - | - | - | . | - | -
CCN(CC)CC(O)CN1c2ccccc2Sc2ccccc21 (centres undefined) | - | - | - | 98 | - | -
O=C(CCNS(=O)(=O)c1ccccc1)N1CCN(c2ccccc2)CC1 | - | - | - | 96 | - | -
Oc1ccc(/C=N/NC(=S)Nc2cccnc2)cc1 | - | - | - | 99 | - | -
N#C/C(=C/c1cn(CC(=O)O)c2ccccc12)C(=O)Nc1ccccc1 | - | - | - | - | - | -
COc1cc(-c2nc3ccccc3nc2-c2ccc(O)c(OC)c2)ccc1O | - | - | - | 98.9 | - | -
CCCCn1c(N)c(N(Cc2ccccc2OC)C(=O)C(C)Oc2ccc(Cl)cc2)c(=O)[nH]c1=O (centres undefined) | - | - | - | - | - | 63
CCN(CC)C(=O)CC[C@@H]1CC[C@]2(CCCN(Cc3ccccn3)C2)O1 | - | . | . | . | . | .
Nc1ccc(N(CCO)CCO)cc1 | - | - | - | 97.2 | - | -
CCN1CCc2c(sc(NC(=O)c3ccc(S(=O)(=O)N(C)c4ccccc4)cc3)c2C(=O)NC)C1 | . | 43.2 | - | - | - | -
COc1ccc(CCNC(=O)CSc2ccc(NC(C)=O)cc2)cc1OC | - | - | - | 98 | - | -
